# Results from PubChem BioAssay (NCI).
# This is part of a sample that, as a whole, favours compounds with a hit. Of some 83,000 tested, about 20% had one in any assay.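 Each cell line was grown in a 96-well plate and treated with one concentration of compound for 48 hours. Values below 10 were considered active.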 Unmarked numbers belong to inactive results. The source made the active and inactive calls.
# Experiments:
# Experiment in all cases: NCI-60 one-dose screen, 48 h (100 = growth as untreated, 0 = no growth, -100 = all killed)
# Details in all cases: 10 µM unless noted
# [1] = test system: T-47D breast
# [2] = test system: MDA-MB-435 melanoma
# [3] = test system: SW-620 colon
# [4] = test system: MCF7 breast
# [5] = test system: HCT-116 colon
# [6] = test system: HCC-2998 colon
# [7] = test system: KM12 colon
Compound,growth [1],growth [2],growth [3],growth [4],growth [5],growth [6],growth [7]
O=C(C[n+]1ccccc1Cl)c1ccc2c(c1)CCCC2,79.6%,92.1%,82.8%,95.8%,80.3%,103%,82.2%
Cc1ccc2c(c1)Nc1ccc(C)cc1C2(C)C,80.6%,98.3%,103%,86.9%,89.3%,104%,110%
Clc1ccc2c(c1)nnn1c3ncccc3c(Br)c21,60.7%,95.2%,78.9%,64.2%,68.4%,108%,86.4%
C=CCn1c(SCC(=O)Nc2ccc(C(=O)/C=C/c3cc(OC)c(OC)c(OC)c3)cc2)nnc1-c1ccc(OC)cc1,-2.4% (active),-38.1% (active),-6.73% (active),0.763% (active),-29.4% (active),-65.8% (active),-33.7% (active)
Cc1ccc(-c2cn3cc([N+](=O)[O-])ccc3n2)cc1,46.6%,70.8%,100%,34.8%,70.3%,88%,91.4%
Cc1cccc(NCS(=O)(=O)O)c1,94.1%,108%,101%,95.1%,102%,96.9%,112%
COc1ccc(OCC(O)CN2CCN(c3ccc(Cl)cc3)CC2)cc1 (centres undefined),78%,106%,101%,89.2%,91.5%,-94.4% (active),98.9%
COc1cccc(/C=N/C(=S)NC2(C)C3CCC(C3)C2(C)C)c1O (centres undefined),56.5%,89.8%,78.9%,47.8%,53.4%,108%,87.8%
CCC1(C(N)=O)CC2C=CC1CC2 (centres undefined),101%,121%,108%,98%,107%,-100% (active),117%
O=C(COc1ccc(Cl)cc1Cl)N1N=C(c2ccc(Cl)cc2Cl)CC1(O)c1cc(F)c(Cl)cc1Cl (centres undefined),98.8%,107%,116%,95.6%,95%,124%,117%
Cc1cc[n+](CCCC[n+]2ccc(C)cc2)cc1,105%,102%,103%,96.3%,100%,103%,90.5%
CN(C)CCS(=O)(=O)Nc1cc(-c2ccc3ncnc(Nc4ccc(F)c(Cl)c4)c3c2)cnc1Cl,-27% (active),-47.6% (active),-22.7% (active),8.88% (active),-21.5% (active),-83.7% (active),-56.3% (active)
CCOC(=O)n1cnc2c(Cl)ncnc21,100%,111%,108%,95.2%,101%,2.2% (active),107%
NN=C(c1ccc(Cl)cc1)c1ccc(Cl)cc1,108%,97.1%,101%,99.6%,98.4%,96%,92.9%
CC[C@@]1(O)C(=O)OCc2c1cc1n(c2=O)Cc2c-1nc1ccccc1c2/C=N/OC(C)(C)C,2.25% (active),13.5%,11.5%,2.42% (active),3.24% (active),6.39% (active),1.96% (active)
O=C(NCCNc1nccc(-c2c(-c3cccc(O)c3)nc3sccn23)n1)c1ccccc1O,61.8%,14.3%,77.9%,37%,25.9%,81%,46.7%
COc1ccc(-c2nn(-c3ccc(NC(=O)c4ccc(Cl)c(C(F)(F)F)c4)cc3)cc2-c2ccncc2)cc1Cl,46.1%,23.2%,16%,22.5%,15.8%,9.69% (active),14.8%
COc1ccc(-c2ccc(NC(=O)Nc3ccc(Cl)c(C(F)(F)F)c3)c(C)n2)cc1,21.5%,71.9%,67%,36.7%,23.7%,69.2%,37.4%
N#CC(C#N)=C(C#N)c1c[nH]c2ccccc12,60.8%,95.6%,62.4%,74.7%,85.4%,106%,102%
O=C(Nc1ccc(-n2cc(-c3ccncc3)c(-c3ccc(O)c(Cl)c3)n2)cc1)c1cc(C(F)(F)F)cc(C(F)(F)F)c1,60.7%,45.9%,76.2%,58%,40.3%,83.6%,42.3%
Nc1ccc(S(=O)(=O)Nc2cc(I)cc(I)c2)cc1,105%,106%,119%,120%,99.5%,105%,111%
O=C1C(Cl)=C(Nc2ccccc2)C(=O)C(Cl)=C1Nc1ccccc1,98.4%,104%,107%,105%,112%,116%,116%
CC(=O)Oc1ccc(C(OC(C)=O)OC(C)=O)cc1,72.1%,104%,112%,98.5%,92.8%,97.2%,98.6%
Oc1ccc(Cl)cc1Sc1cc(Cl)ccc1O,75.8%,,103%,91.3%,86.9%,106%,106%
c1ccc2nc(Cn3cc[n+](Cc4ccc5ccccc5n4)c3)ccc2c1,29.8%,52.8%,77.8%,,,57.8%,48%
COc1cc2nc(C(=O)N3CCCCC3)cc(Nc3ccccc3)c2cc1OC,91.2%,104%,107%,96.5%,99.9%,105%,99.3%
COc1ccc(Cl)cc1NC(=O)c1cc2c(n1C)-c1nc(NC(=O)C(C)C)sc1CC2,68.2%,93.8%,90.5%,84.5%,44.6%,122%,92.7%
CCNC(=O)Oc1ccc(/C(=C(/CC)Cc2ccccc2)c2ccc(OCCN3CCOCC3)cc2)cc1,20.5%,49.9%,59.3%,22.5%,41.6%,79.5%,37.3%
CC1=C[S+](c2ccccc2)c2cccc3cc4ccccc4c1c23 (centres undefined),-51.9% (active),0.153% (active),,-49.9% (active),-87.6% (active),-89.4% (active),-88% (active)
